Screening results deposited in PubChem by National Center for Advancing Translational Sciences (NCATS).
In the library only some 18% were active in any assay of this set; here they are far more common.
TDP1 cell CPT – qHTS for Inhibitors of human tyrosyl-DNA phosphodiesterase 1 (TDP1): qHTS in cells in presence of CPT; chicken DT40 Tdp1-/-;hTDP1 cells + 20 nM CPT, ATP luminescence, 48 h; AID 686979, 2013; Potency, µM (top dose mostly 46.2 µM), without a hit: at the top dose activity change, negative = growth inhibition, usual class: inhibitors; 420,000 compounds, 12% hits; note: potency is the fitted concentration of half-maximal effect; nearly all actives have a fitted effect of over 55% in size
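Chicken DT40 Tdp1-/- cells stably complemented with human TDP1 were seeded at 400 cells/well in medium containing 20 nM camptothecin, exposed to pin-transferred compounds, and grown at 37 °C for at least 48 hr. Viability was read as ATP luminescence.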
IL-1B inflam inh – qHTS for Inhibitors of Inflammasome Signaling: IL-1-beta AlphaLISA Primary Screen. THP-1 LPS/ATP IL-1B secretion, AlphaLISA, 16 h; hits give low values. 360,000 compounds, 4.7% hits. activity change, % at 57.5 µM; in the data active = activity change below about -50%; inconclusive = mostly about -30% to -49%
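THP-1 cells pretreated 1 hr with compounds (up to 57.5 uM final), then stimulated with LPS (250 ng/mL final) plus ATP (1.25 mM final); secreted IL-1B measured by AlphaLISA after 16 hr, decreased signal indicating inhibition.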
CtBP-E1A inh – qHTS Assay for Inhibitors of the CtBP/E1A Interaction; CtBP / adenovirus E1A interaction (AlphaScreen); 340,000 compounds, 0.49% hits; AlphaScreen GST-E1A/His-CtBP binding, 1536-well; hits give low values; activity change, % (test concentration not listed); in the data active = activity change below about -65%; inconclusive = mostly about -30% to -63%
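AlphaScreen with 125 nM GST-E1A and 125 nM His-CtBP (5X stocks) in Tris pH 8.0, 300 mM NaCl, BSA, Tween 20, TCEP. Compounds preincubated 2 h at 37 deg C, then glutathione donor/nickel acceptor beads added for 1 h at 37 deg C in dark.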
Six1-Eya2 inh – qHTS Assay for Inhibitors of the Six1/Eya2 Interaction. AlphaScreen GST-Six1/His-Eya2 binding, biochemical; hits give low values. Homeobox protein SIX1 (Homo sapiens) + Protein phosphatase EYA2 (Homo sapiens), …. 360,000 compounds, 0.56% hits. activity change, % (test concentration not listed); in the data active = activity change below about -65%; inconclusive = mostly about -30% to -63%
Target sequence (O00167 whole entry, looked up): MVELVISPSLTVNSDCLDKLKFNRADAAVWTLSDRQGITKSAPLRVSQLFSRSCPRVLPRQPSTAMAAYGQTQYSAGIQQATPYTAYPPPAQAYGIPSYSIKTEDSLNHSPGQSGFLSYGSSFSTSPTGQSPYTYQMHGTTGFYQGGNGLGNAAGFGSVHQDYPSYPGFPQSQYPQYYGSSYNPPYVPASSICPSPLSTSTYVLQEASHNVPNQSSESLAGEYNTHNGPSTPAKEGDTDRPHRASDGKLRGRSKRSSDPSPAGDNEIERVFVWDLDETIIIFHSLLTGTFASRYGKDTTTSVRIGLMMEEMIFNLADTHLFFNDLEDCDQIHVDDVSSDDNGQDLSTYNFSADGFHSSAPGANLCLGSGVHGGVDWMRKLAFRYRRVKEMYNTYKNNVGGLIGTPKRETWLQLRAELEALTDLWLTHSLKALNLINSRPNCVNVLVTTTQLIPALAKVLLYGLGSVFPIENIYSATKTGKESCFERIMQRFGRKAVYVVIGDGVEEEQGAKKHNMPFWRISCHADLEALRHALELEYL
Target sequence (Q15475 whole entry, looked up): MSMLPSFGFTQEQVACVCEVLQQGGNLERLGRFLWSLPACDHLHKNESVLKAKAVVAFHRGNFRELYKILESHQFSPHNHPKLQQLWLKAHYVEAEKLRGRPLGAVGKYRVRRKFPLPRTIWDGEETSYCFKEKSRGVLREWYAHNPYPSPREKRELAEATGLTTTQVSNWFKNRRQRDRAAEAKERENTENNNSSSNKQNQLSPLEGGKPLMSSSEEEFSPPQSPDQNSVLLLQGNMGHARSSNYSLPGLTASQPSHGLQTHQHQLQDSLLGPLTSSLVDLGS
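Compounds are tested against tagged Six1 and Eya2 proteins bridged by glutathione donor and nickel acceptor beads; after a one-hour incubation at 37 °C without light, AlphaScreen emission is recorded.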
TDP1 inh – qHTS Assay for Inhibitors of Tyrosyl-DNA Phosphodiesterase (TDP1); 350,000 compounds, 0.28% hits; recombinant TDP1, AlphaScreen DNA substrate cleavage; Potency, µM (top dose mostly 130 µM), for inactives: top-dose activity change, negative = inhibition, most hits filed as inhibitors; AID 485290, 2010; Tyrosyl-DNA phosphodiesterase 1 (Homo sapiens), Q9NUW8; note: potency is the fitted concentration of half-maximal effect; nearly all actives have a fitted effect of over 40% in size
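Compounds were preincubated with Tdp1 (1 nM final) for 15 min at room temperature before substrate (15 nM final) started a 5 min reaction; beads (10 ug/ml final) were then added for 10 min before AlphaScreen detection.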
TDP1 cell noCPT – qHTS for Inhibitors of human tyrosyl-DNA phosphodiesterase 1 (TDP1): qHTS in cells in absence of CPT; DT40 Tdp1-/- hTDP1 cells, no CPT, ATP luminescence, 48 h; Potency, µM (top dose mostly 46.2 µM), inactives show at the highest dose activity change, negative = growth inhibition, hits mostly inhibitors; 420,000 compounds, 15% hits; AID 686978, 2013; note: potency is the fitted concentration of half-maximal effect; nearly all actives have a fitted effect of over 55% in size
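Chicken DT40 Tdp1-/- cells stably complemented with human TDP1 were seeded at 400 cells/well with DMSO in place of 20 nM camptothecin. After compound pinning, cells grew at least 48 hr at 37 °C; viability read by CellTiter-Glo luminescence.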
Numbers without * were called inactive; ? = inconclusive; . = no result shown. Unless noted, calls come from the whole dose curve; as a rule, active = well fitted curve in the direction sought with a large enough effect; inconclusive = small, poorly fitted or top-dose-only effect, or another doubt; inactive = no such curve, though single readings can be large; an effect the other way counts as inactive or inconclusive. % is set by controls: 0 for no effect and ±100 for the full control effect.

SMILES	TDP1 cell CPT	IL-1B inflam inh	CtBP-E1A inh	Six1-Eya2 inh	TDP1 inh	TDP1 cell noCPT
COc1ccc2[nH]c(C(=O)N/N=C/c3ccc(OC)c(O)c3)cc2c1	1.2µM*	-27	-4	14	.	1.3µM*
COC(=O)[C@@]12C[C@@H](CC(=O)NCCCCc3ccccc3)C(=O)N(Cc3ccc4c(c3)OCO4)C1=CCC(C)(C)C2	?	-76*	-1	-15	.	13µM*
C=CCc1ccc(OCC(O)CN2CCN(c3ccccc3OC)CC2)c(OC)c1 (stereo not given)	-19%	?	-3	-3	.	-8%
CCOc1cccc(C(=O)Nc2nc3c(s2)CC(C(C)(C)C)CC3)c1 (stereo not given)	21µM*	.	.	.	3%	21µM*
CCOc1cc(CNn2cnnc2SCC(=O)NC(C)(C)C)ccc1OCC(=O)NC(C)(C)C	-6%	20	6	3	8%	18µM*
COc1cc(/C=C2\C(=O)N(c3ccc(S(N)(=O)=O)cc3)N=C2C)ccc1OC(=O)c1ccco1	?	1	7	-6	?	-11%
COc1ccccc1NC(=O)Cn1c(SCC(=O)Nc2ccc(F)cc2)nc2ccccc21	?	.	.	.	1%	?
Cc1ccc(S(=O)(=O)N2[C@@H](c3ccc(Cl)cc3)C(C(=O)O)=CC[C@H]2c2cccc(Cl)c2)cc1	-25%	26	9	7	1%	3%
CS(=O)(=O)n1nc(NCc2cccs2)nc1NCc1cccs1	19%	-15	2	12	3%	-3%
COc1ccc(CCNCc2ccc(-c3ccccc3)cc2)cc1OC	?	-90*	-28	-14	.	23µM*
CC(=O)CCc1oc2ccc(C)cc2c1Cc1ccccc1	15%	1	-6	45	.	?
CN1C(=O)[C@H]2[C@@H](c3ccc(C(F)(F)F)cc3)N[C@]3(CCCN(Cc4ccc(Br)cc4)C3=O)[C@H]2C1=O	15µM*	-19	7	5	.	16µM*
Cc1c(C(=O)NC(=S)Nc2ccc(NC(=O)c3cccs3)cc2)cccc1[N+](=O)[O-]	?	14	-13	-15	.	13µM*
Oc1ccccc1-c1cc(C(F)(F)C(F)F)[nH]n1	?	-5	13	-1	1%	?
COc1ccc(CNS(=O)(=O)CCNCCc2ccccc2)cc1	2%	-6	7	1	.	?
Cc1ccc(C)c(N2CCN(C(=O)c3ccc4c(=O)n5c(nc4c3)CCCCC5)CC2)c1	16µM*	?	-22	-21	.	16µM*
CCOC(=O)c1c(-c2ccc(OC)cc2)csc1NC(=O)CNCc1ccco1	?	-13	-13	-15	0%	?
COc1ccc(-c2ccc([C@H]3[C@H]4C=CC[C@@H](C)[C@@H]4C(=O)N3Cc3ccccc3)c(F)c2)cc1	?	-3	0	-12	-1%	21µM*
CC1CCc2sc(C(=O)NN)cc2C1 (stereo not given)	2%	-12	.	3	5%	-2%
Cc1ccc(C(=O)Nc2nc(C(N)C(C)C)cs2)cc1 (stereo not given)	?	?	-14	-7	.	16µM*
CC/C=C1/N=C2C(=O)N(C)C(=O)N=C2N(C)N1	0.089µM*	.	.	.	4%	?
CNC(=O)C(C)N1c2cccc3cccc(c23)S1(=O)=O (stereo not given)	-10%	-8	.	0	.	-22%
CNC(=O)CN1C(=O)CSc2nc(C)cc(C)c21	-14%	19	-22	2	0%	-2%
